Hit rate of the full screen: of about 48,000 compounds, about 550 (1.1%) were called active. Not shown: some 4% with an inconclusive outcome. No stated cut-off is given here; in the data, active means potency below about 15 µM; inconclusive means mostly about 16 µM to 33 µM; inactive means weaker than that. Shown is part of a subset that was picked to be rich in actives.
The compounds below were run against Lysosomal acid glucosylceramidase (Homo sapiens) (UniProt P04062) (assay: Glucocerebrosidase). Conditions: purified enzyme, resorufin glucoside fluorescence (screen aimed at inhibitors), 20 min.
Lysosomal acid glucosylceramidase (Homo sapiens), sequence (P04062 whole entry, looked up): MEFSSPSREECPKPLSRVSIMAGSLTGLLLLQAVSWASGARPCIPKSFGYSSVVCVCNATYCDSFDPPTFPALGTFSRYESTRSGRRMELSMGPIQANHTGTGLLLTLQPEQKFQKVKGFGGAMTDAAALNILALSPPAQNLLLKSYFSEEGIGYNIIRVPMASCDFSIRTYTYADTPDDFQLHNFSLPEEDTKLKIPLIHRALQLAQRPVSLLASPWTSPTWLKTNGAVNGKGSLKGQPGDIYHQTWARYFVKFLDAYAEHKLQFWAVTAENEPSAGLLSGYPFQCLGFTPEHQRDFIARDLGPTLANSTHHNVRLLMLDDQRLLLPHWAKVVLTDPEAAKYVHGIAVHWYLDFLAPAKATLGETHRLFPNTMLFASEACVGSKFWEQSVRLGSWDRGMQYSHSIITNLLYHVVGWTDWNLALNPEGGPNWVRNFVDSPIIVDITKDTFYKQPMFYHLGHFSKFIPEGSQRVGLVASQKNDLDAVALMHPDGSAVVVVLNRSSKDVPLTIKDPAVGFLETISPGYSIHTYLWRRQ
Description: NCGC Assay Overview: Beta-glucocerebrosidase catalyzes the hydrolysis of beta-glucocerebroside to glucose and ceramide. The inherited deficiency of beta-glucocerebrosidase results in Gaucher disease, which is characterized by a wide variety of symptoms including hepatosplenomegaly, anemia, thrombocytopenia, bony lesions and bone marrow infiltration with characteristic storage cells, known as Gaucher cells. There are also forms of the disorder affecting the central nervous system. Patients with the same genotypes can manifest with diverse clinical presentations and it is believed that improper folding and trafficking of beta-glucocerbrosidase may contribute to the phenotypes observed. Low molecular weight molecules, acting as chaperones, may potentially restore trafficking of misfolded beta-glucocerebrosidase from the endoplasmic reticulum to the lysosomes, thereby enhancing functional lysosomal beta-glucocerebrosidase activity. Using normal beta-glucocerebrosidase, an assay was developed to screen for small molecule inhibitors that could potentially act as molecular chaperones on the mutant forms [developed with NIH investigator Dr. Ellen Sidransky's laboratory]. Two pro-fluorescent substrates were chosen for two screens against a small molecule library. One beta-glucocerebrosidase assay used Resorufin beta-D-Glucopyranoside (Marker Gene Technology Inc.), generating a red fluorescent product. The second assay used Fluorescein di-beta-D-Glucopyranoside, generating a blue fluorescent product. […] The IC50 values of Conduritol B Epoxide, a known glucocerebrosidase inhibitor, were determined to be 87.5 uM and 117 uM, respectively. The use of two difference pro-fluorescent substrates in the screens helped to eliminate false positives. All compounds were screened in a titration series resulting in AC50s (e.g., IC50s or EC50s).
NCGC Assay Protocol Summary: Both enzyme and substrate were diluted in buffer composed of 50mM citric acid/KH2PO4, 10mM sodium taurocholate and 0.01% tween-20 at pH 5.9. The final concentration of the enzyme was 0.2 nM in both assays. The compound library was titrated in 7 to 15 concentrations for the primary screens with a final concentration ranging from 0.6 nM to 50 uM. This particular assay protocol is for the "red" substrate, and it was performed in 1536-well plate format as follows: Red fluorescence substrate assay: 2 uL enzyme 23 nL compound 1 uL substrate (final concentration of 30 uM) Incubate at room temperature (RT) for 20 minutes Read the plate in Viewlux plate reader (Ex=548(7) and Em=600(10)).
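Further: the screen sought inhibitors.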
Potency means the concentration at half of the fitted maximal effect.

Structure (SMILES) | Potency
Cc1nc(NC(CC(C)C)C(=O)O)c2nc(C)oc2n1 (stereo not given) | > 76.9 µM (inactive)
COC(=O)Cc1c(C)c2ccc(OCC(=O)NCc3ccc4c(c3)OCO4)cc2oc1=O | > 76.9 µM (inactive)
CCCCN(C)C(=O)C1CCN(Cc2ccccn2)CC1 | > 76.9 µM (inactive)
CN(C(=O)COc1ccccc1)c1nnc(-c2ccncc2)s1 | > 76.9 µM (inactive)
O=C(CS(=O)(=O)Cc1ccccc1)NCC1CCCO1 (stereo not given) | > 76.9 µM (inactive)
COC(=O)Cn1cc(C(=O)c2cccs2)c2ccccc21 | > 76.9 µM (inactive)
N#Cc1c(N)sc2c1CCN(C(=O)OCc1ccccc1)C2 | > 76.9 µM (inactive)
CCOC(=O)c1sc(NC(=S)n2cc(C)cn2)c(C(=O)OCC)c1C | > 76.9 µM (inactive)
O=C(CSc1nnc(-c2cnccn2)n1Cc1ccco1)c1ccc(Cl)c(Cl)c1 | > 76.9 µM (inactive)
O=S(=O)(c1cccc(S(=O)(=O)N2CCC(n3nnc4ccccc43)CC2)c1)N1CCCCC1 | 10.5 µM (active)
Cc1cccc(NC(=O)C2CCCN2S(=O)(=O)c2ccc(F)cc2)c1C (stereo not given) | > 76.9 µM (inactive)
CC(C)c1nc2oc3c(N4CCN(C)CC4)ncnc3c2c2c1CCC2 | 8.51 µM (active)
Cc1ccccc1-c1nnn(CC(=O)c2ccc(S(=O)(=O)N3CCCC3)cc2)n1 | > 76.9 µM (inactive)
CCn1c(SCC(=O)Nc2cc(C)c(Cl)cc2OC)nnc1-c1ccco1 | > 76.9 µM (inactive)
Fc1ccc(OCc2nn3c(Cn4nnc5ccccc54)nnc3s2)cc1 | > 76.9 µM (inactive)
COc1ccc(N2CCN(C(=O)CSc3nnc4ncccn34)CC2)cc1 | > 76.9 µM (inactive)
COCCCn1c(CCC(=O)O)ccc1-c1ccc(F)cc1 | > 76.9 µM (inactive)
Cc1ccc(NC(=O)Cn2nc(C)c3ccccc3c2=O)c(C)c1 | > 76.9 µM (inactive)
COc1ccc(CC(=O)Nc2ccc3c(c2)CCC3)cc1S(=O)(=O)N1CCOCC1 | > 76.9 µM (inactive)
COC(=O)c1ccc2c(=O)n(CC3CCCO3)c(=S)[nH]c2c1 (stereo not given) | > 76.9 µM (inactive)
CCN(CC)C(=O)CCC(=O)Nc1ccc(C(=O)OC)cc1 | > 76.9 µM (inactive)
CCCn1c(SCC(=O)Nc2c(C)cccc2C)nnc1C(C)C | > 76.9 µM (inactive)
CCC(c1nnnn1Cc1ccccc1)N(Cc1cc2cc(OC)ccc2[nH]c1=O)CC1CCCO1 (stereo not given) | > 76.9 µM (inactive)

Structure (SMILES) | Potency
O=C(O)C1CC(=O)N(Cc2cccnc2)C1 (stereo not given) | > 76.9 µM (inactive)
O=C(OCc1nnc(-c2ccccc2)o1)c1ccc2c(c1)C(=O)N(CCc1ccccc1)C2=O | > 76.9 µM (inactive)
CCC(CC)c1nnc(NS(=O)(=O)Cc2ccccc2)s1 | > 76.9 µM (inactive)
O=C(C1=C(O)C(=O)N(Cc2ccccc2)C1c1cccnc1)c1ccco1 (stereo not given) | > 76.9 µM (inactive)
O=C(CSc1nnc(-c2ccco2)n1CC1CCCO1)c1ccccc1 (stereo not given) | > 76.9 µM (inactive)
CCOc1ccccc1C(=O)NCCCn1ccnc1 | > 76.9 µM (inactive)
Fc1ccc(Cn2nnnc2C(c2cccs2)N2CCCCCC2)cc1 (stereo not given) | > 76.9 µM (inactive)
CCOC(=O)CCC(=O)OCC(=O)NC(C)C1CC2CCC1C2 (stereo not given) | > 76.9 µM (inactive)
Cc1ccc(S(=O)(=O)N2CCC(C(=O)N[C@@H](C)C(=O)NCc3ccccc3)CC2)cc1 | > 76.9 µM (inactive)
O=C(NCCCNC(=O)NC1CCCCC1)NC1CCCCC1 | > 76.9 µM (inactive)
Cn1c(=O)n(C)c(=O)n(CC(=O)N2CCCCC2)c1=O | > 76.9 µM (inactive)
CC(C)[C@H](NC(=O)Nc1ccc(S(N)(=O)=O)cc1)C(=O)O | > 76.9 µM (inactive)
COc1c(C)cccc1C(=O)Nc1cc(Cl)ccc1N1CCOCC1 | > 76.9 µM (inactive)
Cc1cc(C)c2c(n1)nn1c(N3CCOCC3)cc(C)nc21 | > 76.9 µM (inactive)
COc1ccc(C(CNC(=O)c2cccnc2SC)N2CCOCC2)cc1 (stereo not given) | 15 µM (active)
C/C(O)=C\c1nc(=O)c2c(C)cc(C)nc2n1-c1ccccc1 | > 76.9 µM (inactive)
N#CC(C(N)=O)=C1CCC2(CC1)OCCCCO2 | > 76.9 µM (inactive)
Cn1c(SCC(=O)Nc2cccc(NC(=O)c3cccs3)c2)nnc1-c1ccncc1 | > 76.9 µM (inactive)
COc1cccc(-c2nnc(N(C)C(=O)c3ccno3)s2)c1 | > 76.9 µM (inactive)
COC(=O)c1ccccc1NC(=O)CSc1ccccn1 | > 76.9 µM (inactive)
Cc1ccc(C2(c3ccc(C)cc3)NC(=O)N(Cc3c(C)noc3C)C2=O)cc1 | > 76.9 µM (inactive)
Cc1ccc(CNC(=O)CCCNC(=O)c2ccc(Cl)cc2)n1C | > 76.9 µM (inactive)
COc1ccccc1OCCC(=O)OCC(=O)NC(=O)NC(C)(C)C | > 76.9 µM (inactive)

Structure (SMILES) | Potency
CCOc1nc(-c2ccc(OC)cc2)ccc1-c1noc(-c2cc(OC)c(OC)c(OC)c2)n1 | 6.96 µM (active)
CCOC(=O)CNC(=O)CSc1nnc(COc2ccc(Cl)cc2)n1CC | > 76.9 µM (inactive)
CCOc1ccc(CNC(=O)C2CCC(=O)N2C2CCCC2)cc1OC (stereo not given) | > 76.9 µM (inactive)
COc1ccc2[nH]c(=O)c(CN(Cc3nnnn3CCc3ccccc3)CC3CCCO3)cc2c1 (stereo not given) | 35.8 µM (inactive)
CCOC(=O)c1sc(N(Cc2ccccc2)C(=O)CN2C(=O)CN(C)C2=O)nc1C | > 76.9 µM (inactive)
Cc1ccc(-n2c(N)c(C(=O)N3CCOCC3)sc2=S)c(C)c1 | > 76.9 µM (inactive)
O=C(Cn1c(-c2ccccn2)nc2ccccc21)NCCN1CCOCC1 | > 76.9 µM (inactive)
COc1cccc2cc(C(C)N(CCCN3CCOCC3)C(=O)Nc3ccc(Cl)cc3)oc12 (stereo not given) | 9.17 µM (active)
CCC(=O)Nc1ccc(C(=O)CSc2nnc(CNc3ccc(Cl)cc3)o2)cc1OC | > 76.9 µM (inactive)
CCOC(=O)CSc1nnc(-c2ccco2)n1C | > 76.9 µM (inactive)
CC(=O)c1cccc(S(=O)(=O)N2CCC(n3nnc4cc(F)ccc43)CC2)c1 | > 76.9 µM (inactive)
CCc1nnc(NC(=O)c2ccc(S(=O)(=O)NC3CCCCC3)cc2)s1 | 9.65 µM (active)
CCOc1ccc(NC(=O)N2CCN(CC)CC2)cc1 | 11.1 µM (active)
COc1ccc(-c2nnc(SCC(=O)c3ccco3)n2-c2ccccc2)cc1 | > 76.9 µM (inactive)
CC(C)N(C(=O)COC(=O)c1ccccc1C(=O)N1CCN(c2ccc(F)cc2)CC1)C(C)C | > 76.9 µM (inactive)
CSc1ncccc1C(=O)OCC(=O)N1CCOCC1 | > 76.9 µM (inactive)
CCOc1ccc(NC(=O)Nc2ccc(N(C)C(C)=O)cc2)cc1 | > 76.9 µM (inactive)
CCC(c1nnnn1Cc1ccco1)N(CCc1ccccc1)Cc1cc2ccc(OC)cc2[nH]c1=O (stereo not given) | 14.2 µM (active)
O=C(Cn1c(=S)nc2ccccn21)N1CCc2ccccc2C1 | > 76.9 µM (inactive)
Cc1cccc(NC(=O)COc2ccccc2C)n1 | > 76.9 µM (inactive)
O=c1[nH]nc(Cc2ccccn2)c2ccccc12 | > 76.9 µM (inactive)
C=CCn1c(SCc2cc(C(=O)OC)c(C)o2)nnc1-c1ccncc1 | > 76.9 µM (inactive)
COc1ccc(N2CCN(Cc3cc(=O)oc4ccc5ccccc5c34)CC2)cc1 | 5.96 µM (active)

Structure (SMILES) | Potency
Cc1nc(SCC(=O)Nc2cc(C)on2)c2c(C)c(C)sc2n1 | > 76.9 µM (inactive)
CC1CCCCN1CC(=O)NCc1ccc2c(c1)OCO2 (stereo not given) | > 76.9 µM (inactive)
CC(C)CCNC(=O)CN(C(=O)Cn1nnc(-c2ccc(F)cc2)n1)C1CCCC1 | > 76.9 µM (inactive)
CCOc1ccc(NC(=O)Nc2cc(C)on2)cc1 | > 76.9 µM (inactive)
Cc1cc(C)nc(N2CCN(c3ncnc4c3oc3ccccc34)CC2)n1 | > 76.9 µM (inactive)
Cc1cccc(-n2c(N)cc(=O)nc2SC(C)C(=O)NC2CCCCC2)c1 (stereo not given) | > 76.9 µM (inactive)
Cc1ccc(-c2noc(CN3CCN(Cc4ccccc4)CC3)n2)cc1 | > 76.9 µM (inactive)
CC1(C)CC(=O)C2=C(C1)NCN(CCCN1CCOCC1)C2 | > 76.9 µM (inactive)
O=S(=O)(Nc1ccccc1N1CCOCC1)c1ccc(Cl)s1 | > 76.9 µM (inactive)
Cc1ccc(C)n1-c1ccncc1 | > 76.9 µM (inactive)
COCc1nnc(NC(=O)CS(=O)(=O)Cc2ccccc2)s1 | > 76.9 µM (inactive)
CCc1nnc(NS(=O)(=O)c2ccc(NS(=O)(=O)c3ccccc3)cc2)s1 | > 76.9 µM (inactive)
CCOC(=O)CSc1nnc(NC(=O)c2cccc(S(=O)(=O)N3CCCC3)c2)s1 | > 76.9 µM (inactive)
CCOC(=O)N1CCN(C(=O)C2CCN(S(C)(=O)=O)CC2)CC1 | > 76.9 µM (inactive)
COc1ccc(-c2ccc(-c3noc(-c4ccncc4)n3)c(OC)n2)cc1 | > 76.9 µM (inactive)
COc1ccc(N2CCN(CCNC(=O)CCN3C(=O)COc4ccccc43)CC2)cc1 | > 76.9 µM (inactive)
O=c1c2cc3c(=O)n(CC4CCCO4)c(=O)c3cc2c(=O)n1CC1CCCO1 (stereo not given) | > 76.9 µM (inactive)
COc1ccc(C2C3=C(CC(C)(C)CC3=O)Oc3ncn4nc(-c5cccnc5)nc4c32)cc1OC (stereo not given) | > 76.9 µM (inactive)
CC(C)(C)Oc1ncc(Br)c(OC(C)(C)C)n1 | > 76.9 µM (inactive)
COC(=O)c1c(NC(=O)CSc2nc3c(c(=O)n(C)c(=O)n3C)n2C(C)C)sc(C)c1C | > 76.9 µM (inactive)
CC(Oc1ccc(Cl)cc1)C(=O)Nc1ncccn1 (stereo not given) | > 76.9 µM (inactive)

— PubChem BioAssay AID360 (National Center for Advancing Translational Sciences (NCATS), 2006)
